Data as given in the supplement of paper PMC11732987, “Enantioselective OTUD7B fragment discovery through chemoproteomics screening and high-throughput optimisation” (Communications Chemistry, 2025).

Experiments:
Assay in all cases: log2 ratio of Biotin-Ahx-Ub-VS probe labelling (fragment/DMSO); higher = less target engagement (more negative = stronger competition), active = hit call of the paper (q ≤ 0.05, log2 ratio ≤ -1)
Settings in all cases: compound concentration: 200 uM; treatment time: 3 h
[1] = target: T1, ALG13 (UniProt Q9NP73)
T1 sequence (whole entry): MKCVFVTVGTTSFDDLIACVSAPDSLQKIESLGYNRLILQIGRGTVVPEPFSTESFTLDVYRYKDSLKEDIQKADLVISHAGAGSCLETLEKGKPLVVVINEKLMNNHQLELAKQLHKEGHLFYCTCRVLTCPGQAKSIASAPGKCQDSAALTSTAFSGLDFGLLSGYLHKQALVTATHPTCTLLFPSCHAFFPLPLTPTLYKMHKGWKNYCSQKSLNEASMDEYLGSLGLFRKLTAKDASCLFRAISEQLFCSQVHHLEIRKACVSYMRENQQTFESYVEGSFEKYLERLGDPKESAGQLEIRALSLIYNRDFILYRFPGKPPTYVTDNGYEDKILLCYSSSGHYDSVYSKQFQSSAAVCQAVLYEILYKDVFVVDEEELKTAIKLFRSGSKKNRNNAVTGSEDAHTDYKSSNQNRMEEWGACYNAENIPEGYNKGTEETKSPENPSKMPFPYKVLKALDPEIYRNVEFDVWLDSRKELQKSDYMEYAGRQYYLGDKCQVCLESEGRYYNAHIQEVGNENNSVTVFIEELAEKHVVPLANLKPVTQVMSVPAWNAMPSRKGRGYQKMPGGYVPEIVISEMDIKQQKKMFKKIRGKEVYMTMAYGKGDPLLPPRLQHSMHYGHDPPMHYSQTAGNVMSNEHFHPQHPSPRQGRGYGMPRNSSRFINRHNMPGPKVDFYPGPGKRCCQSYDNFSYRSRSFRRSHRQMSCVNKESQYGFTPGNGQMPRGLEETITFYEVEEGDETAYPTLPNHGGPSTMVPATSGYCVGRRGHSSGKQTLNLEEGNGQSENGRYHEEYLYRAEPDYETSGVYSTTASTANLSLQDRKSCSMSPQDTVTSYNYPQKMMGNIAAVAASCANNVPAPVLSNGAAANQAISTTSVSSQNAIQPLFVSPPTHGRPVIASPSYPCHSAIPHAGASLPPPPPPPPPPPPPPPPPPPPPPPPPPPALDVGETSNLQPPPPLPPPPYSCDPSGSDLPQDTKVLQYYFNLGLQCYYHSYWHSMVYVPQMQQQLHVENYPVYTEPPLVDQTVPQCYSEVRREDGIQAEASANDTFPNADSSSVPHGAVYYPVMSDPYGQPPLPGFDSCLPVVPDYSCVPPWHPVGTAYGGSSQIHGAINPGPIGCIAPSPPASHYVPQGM
Method in brief: (§1)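 Lysate from HEK293T cells, 495 µg per sample in Tris/CHAPS/IGEPAL buffer with protease inhibitors, was treated for 3 h in triplicate with fragment at 200 µM or vehicle. Biotin-Ahx-Ub-VS was next added at 0.5 µM final for 1 h. The labelled DUBs were enriched with NeutrAvidin, digested with LysC and trypsin, and run by diaPASEF LC-MS/MS, with values given as average log2 fragment/vehicle ratios by unpaired t-test on global-median-normalised Spectronaut quantities of proteins with ≥2 unique peptides.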

[2] = target: ATXN3 (UniProt P54252)
Chain of ATXN3 (P54252 whole entry): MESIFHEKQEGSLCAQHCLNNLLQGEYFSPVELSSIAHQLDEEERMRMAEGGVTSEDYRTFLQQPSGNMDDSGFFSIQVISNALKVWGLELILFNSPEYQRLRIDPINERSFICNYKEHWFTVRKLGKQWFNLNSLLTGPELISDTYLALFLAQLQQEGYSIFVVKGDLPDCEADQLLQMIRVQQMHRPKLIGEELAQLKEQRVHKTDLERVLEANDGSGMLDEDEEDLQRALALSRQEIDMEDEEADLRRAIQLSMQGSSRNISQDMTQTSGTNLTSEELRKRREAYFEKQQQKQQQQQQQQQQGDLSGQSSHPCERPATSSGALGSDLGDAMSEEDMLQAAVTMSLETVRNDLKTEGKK
Method in brief: as §1

[3] = target: T2, BAP1 (UniProt Q92560)
T2 sequence (whole entry): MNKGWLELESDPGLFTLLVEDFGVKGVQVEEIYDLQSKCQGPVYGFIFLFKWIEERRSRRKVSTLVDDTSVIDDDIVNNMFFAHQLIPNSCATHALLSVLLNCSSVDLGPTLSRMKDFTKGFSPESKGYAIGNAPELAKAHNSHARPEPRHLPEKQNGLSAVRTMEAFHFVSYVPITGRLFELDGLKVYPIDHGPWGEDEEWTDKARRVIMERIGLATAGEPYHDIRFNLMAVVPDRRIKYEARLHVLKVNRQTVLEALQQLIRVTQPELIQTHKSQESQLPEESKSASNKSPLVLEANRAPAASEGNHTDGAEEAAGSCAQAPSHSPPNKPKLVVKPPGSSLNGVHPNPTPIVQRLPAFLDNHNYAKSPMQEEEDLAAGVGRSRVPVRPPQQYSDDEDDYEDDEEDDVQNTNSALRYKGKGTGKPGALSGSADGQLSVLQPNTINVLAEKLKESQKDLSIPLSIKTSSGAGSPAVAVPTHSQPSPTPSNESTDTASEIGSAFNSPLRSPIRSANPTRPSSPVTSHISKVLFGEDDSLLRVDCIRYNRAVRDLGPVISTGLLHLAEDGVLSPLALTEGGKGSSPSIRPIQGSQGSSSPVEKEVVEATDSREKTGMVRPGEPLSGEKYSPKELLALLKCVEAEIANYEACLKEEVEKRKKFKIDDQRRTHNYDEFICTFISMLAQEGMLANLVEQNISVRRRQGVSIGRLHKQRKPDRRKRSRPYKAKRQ
Method in brief: as §1

[4] = target: EIF3F (UniProt O00303)
Chain of EIF3F (O00303 whole entry): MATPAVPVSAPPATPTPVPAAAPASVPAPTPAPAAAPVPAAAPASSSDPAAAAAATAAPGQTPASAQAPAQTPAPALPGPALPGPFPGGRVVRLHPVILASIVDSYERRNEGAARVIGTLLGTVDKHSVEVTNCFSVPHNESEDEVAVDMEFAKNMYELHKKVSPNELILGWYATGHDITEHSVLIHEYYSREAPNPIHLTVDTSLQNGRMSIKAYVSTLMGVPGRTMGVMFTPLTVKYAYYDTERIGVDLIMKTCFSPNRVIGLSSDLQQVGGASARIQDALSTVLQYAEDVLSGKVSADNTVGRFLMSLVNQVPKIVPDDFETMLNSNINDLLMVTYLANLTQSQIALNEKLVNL
Method in brief: as §1

[5] = target: EIF3H (UniProt O15372)
Chain of EIF3H (O15372 whole entry): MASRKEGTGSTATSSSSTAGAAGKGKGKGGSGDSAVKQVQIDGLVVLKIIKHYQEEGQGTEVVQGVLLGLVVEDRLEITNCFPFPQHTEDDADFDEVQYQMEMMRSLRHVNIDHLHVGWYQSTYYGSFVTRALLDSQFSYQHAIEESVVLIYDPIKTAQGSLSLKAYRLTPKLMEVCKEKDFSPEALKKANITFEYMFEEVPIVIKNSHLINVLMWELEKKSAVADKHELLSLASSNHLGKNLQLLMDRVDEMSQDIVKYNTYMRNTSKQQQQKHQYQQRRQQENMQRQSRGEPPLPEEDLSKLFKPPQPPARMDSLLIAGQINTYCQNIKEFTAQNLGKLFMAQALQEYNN
Method in brief: as §1

[6] = target: T3, FAM105A (UniProt Q9NUU6)
T3 sequence (whole entry): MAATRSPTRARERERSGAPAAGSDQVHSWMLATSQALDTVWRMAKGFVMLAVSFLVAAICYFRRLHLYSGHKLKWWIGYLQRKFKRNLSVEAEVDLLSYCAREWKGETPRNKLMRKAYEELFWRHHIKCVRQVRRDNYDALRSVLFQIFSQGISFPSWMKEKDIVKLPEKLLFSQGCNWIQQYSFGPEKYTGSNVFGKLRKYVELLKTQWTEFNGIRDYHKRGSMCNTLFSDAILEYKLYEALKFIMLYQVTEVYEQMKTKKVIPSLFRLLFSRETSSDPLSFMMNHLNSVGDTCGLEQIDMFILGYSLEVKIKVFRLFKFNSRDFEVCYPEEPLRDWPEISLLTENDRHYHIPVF
Method in brief: as §1

[7] = target: OTUB1 (UniProt Q96FW1)
Chain of OTUB1 (Q96FW1 whole entry): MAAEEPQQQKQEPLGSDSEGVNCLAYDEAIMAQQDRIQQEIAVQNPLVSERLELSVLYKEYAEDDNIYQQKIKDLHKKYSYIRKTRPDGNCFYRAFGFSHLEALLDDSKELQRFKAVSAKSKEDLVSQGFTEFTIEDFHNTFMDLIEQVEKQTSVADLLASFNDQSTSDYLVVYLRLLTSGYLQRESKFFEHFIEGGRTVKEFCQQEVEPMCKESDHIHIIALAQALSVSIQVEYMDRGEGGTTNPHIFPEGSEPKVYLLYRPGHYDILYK
Method in brief: as §1

[8] = target: T4, OTUD4 (UniProt Q01804)
T4 sequence (whole entry): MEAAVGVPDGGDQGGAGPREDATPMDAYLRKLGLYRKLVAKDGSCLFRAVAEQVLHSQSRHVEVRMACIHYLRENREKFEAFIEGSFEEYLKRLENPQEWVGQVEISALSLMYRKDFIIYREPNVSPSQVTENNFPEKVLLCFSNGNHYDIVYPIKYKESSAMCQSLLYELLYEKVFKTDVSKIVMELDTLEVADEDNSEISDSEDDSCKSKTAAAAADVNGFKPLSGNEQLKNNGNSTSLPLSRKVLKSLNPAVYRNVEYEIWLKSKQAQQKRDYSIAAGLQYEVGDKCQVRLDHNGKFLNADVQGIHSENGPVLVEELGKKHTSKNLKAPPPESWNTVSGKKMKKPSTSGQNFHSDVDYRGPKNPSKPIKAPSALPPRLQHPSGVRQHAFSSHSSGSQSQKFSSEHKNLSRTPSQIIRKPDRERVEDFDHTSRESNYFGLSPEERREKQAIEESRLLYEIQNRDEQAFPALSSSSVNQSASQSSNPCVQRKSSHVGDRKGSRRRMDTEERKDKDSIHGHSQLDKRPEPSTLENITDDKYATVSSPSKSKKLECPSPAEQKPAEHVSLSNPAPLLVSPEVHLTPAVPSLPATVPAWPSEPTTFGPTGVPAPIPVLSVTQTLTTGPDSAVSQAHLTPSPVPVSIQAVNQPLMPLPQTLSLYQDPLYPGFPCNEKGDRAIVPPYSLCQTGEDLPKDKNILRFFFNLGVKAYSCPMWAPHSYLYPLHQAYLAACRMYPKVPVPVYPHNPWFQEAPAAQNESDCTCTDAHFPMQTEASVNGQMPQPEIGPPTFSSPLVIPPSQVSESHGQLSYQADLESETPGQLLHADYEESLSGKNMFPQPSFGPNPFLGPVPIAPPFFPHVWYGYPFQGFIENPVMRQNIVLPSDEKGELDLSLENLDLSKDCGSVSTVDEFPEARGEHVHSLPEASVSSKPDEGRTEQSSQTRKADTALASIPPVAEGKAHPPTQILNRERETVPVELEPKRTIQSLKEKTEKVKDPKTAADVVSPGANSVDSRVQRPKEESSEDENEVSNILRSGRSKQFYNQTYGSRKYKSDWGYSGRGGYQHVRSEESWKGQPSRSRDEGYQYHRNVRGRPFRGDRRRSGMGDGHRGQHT
Method in brief: as §1

[9] = target: T5, OTUD5 (UniProt Q96G74)
T5 sequence (whole entry): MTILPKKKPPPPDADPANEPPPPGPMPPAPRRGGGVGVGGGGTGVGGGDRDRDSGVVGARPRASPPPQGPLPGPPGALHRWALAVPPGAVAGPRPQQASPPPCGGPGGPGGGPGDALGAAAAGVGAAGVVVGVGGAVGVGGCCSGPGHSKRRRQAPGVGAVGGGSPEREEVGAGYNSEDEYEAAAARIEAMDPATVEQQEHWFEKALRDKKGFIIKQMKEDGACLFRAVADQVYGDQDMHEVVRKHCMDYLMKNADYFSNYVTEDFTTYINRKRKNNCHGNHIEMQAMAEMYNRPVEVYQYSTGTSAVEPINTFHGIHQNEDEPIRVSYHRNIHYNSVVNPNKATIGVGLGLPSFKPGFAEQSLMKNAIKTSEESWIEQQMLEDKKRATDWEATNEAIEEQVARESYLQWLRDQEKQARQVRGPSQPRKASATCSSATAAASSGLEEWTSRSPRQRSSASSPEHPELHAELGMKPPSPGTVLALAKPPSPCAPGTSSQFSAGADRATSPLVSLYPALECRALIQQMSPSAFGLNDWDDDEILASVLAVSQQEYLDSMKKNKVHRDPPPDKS
Method in brief: as §1

Measured: log2 ratio of Biotin-Ahx-Ub-VS probe labelling

Cc1cccc(C)c1NC(=O)CCl
inactive: [1] 0.022 | [2] -0.224 | [4] -0.276 | [5] 0.122 | [6] 0.266 | [7] -0.261 | [8] -0.228 | [9] -0.42
active: [3] -3.62
